Most compounds without a hit are left out; they make up all but 21% or so of the library.
ELG1 DNA repair: qHTS screen for small molecules that inhibit ELG1-dependent DNA repair in human embryonic kidney (HEK293T) cells expressing luciferase-tagged ELG1; HEK293T ELG1-luciferase reporter, luminescence, 16 h; DNA damage induced by 5-fluorouridine; Potency, µM (top dose mostly 46.1 µM), most hits filed as inhibitors; 2.3% of 330,000 active; AID 504467, 2011; note: nearly all actives have a fitted effect of over 55% in size
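Cells (2,000 per well) received 5-fluorouridine plus test compound or DMSO and were incubated 16 hr at 37 °C, 5% CO2. Luciferase activity was read by luminescence 30 min after ONE-Glo addition; signal suppression marked inhibition of damage-induced ELG1 function.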
TDP1 cell CPT: qHTS for Inhibitors of human tyrosyl-DNA phosphodiesterase 1 (TDP1): qHTS in cells in presence of CPT; chicken DT40 Tdp1-/-;hTDP1 cells + 20 nM CPT, ATP luminescence, 48 h; 12% of 420,000 active; AID 686979, 2013; Potency, µM (highest dose often 46.2 µM), usual class: inhibitors; note: nearly all actives have a fitted effect of over 55% in size
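Chicken DT40 Tdp1-/- cells stably complemented with human TDP1 were seeded at 400 cells/well in medium containing 20 nM camptothecin, exposed to pin-transferred compounds, and grown at 37 °C for at least 48 hr. Viability was read as ATP luminescence.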
IL-1B inflam inh: qHTS for Inhibitors of Inflammasome Signaling: IL-1-beta AlphaLISA Primary Screen | AID 743279, 2014 | 4.7% of 360,000 active | activity change, % at 57.5 µM | THP-1 LPS/ATP IL-1B secretion, AlphaLISA, 16 h; hits give low values; in the data active = activity change below about -50%; inconclusive = mostly about -30% to -49%
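THP-1 cells pretreated 1 hr with compounds (up to 57.5 uM final), then stimulated with LPS (250 ng/mL final) plus ATP (1.25 mM final); secreted IL-1B measured by AlphaLISA after 16 hr, decreased signal indicating inhibition.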
Gal4-VP16 FLuc: VP16 counterscreen qHTS for inhibitors of ROR gamma transcriptional activity | 3.5% of 310,000 active | AID 2546, 2010 | Drosophila S2 Gal4-VP16 UAS-luciferase, luminescence, 20 h | Potency, µM (doses to about 53.6 µM), most hits filed as inhibitors;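 note: Gal4-VP16 expression switched on by copper sulfate through the metallothionein promoter; nearly all actives have a fitted effect of over 50% in size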
RORgamma inh: qHTS for inhibitors of ROR gamma transcriptional activity; Nuclear receptor ROR-gamma (Mus musculus), P51450; Drosophila S2 Gal4-RORgamma UAS-luciferase reporter, 20 h; Potency, µM (highest dose often 53.6 µM), most hits filed as inhibitors; 5.4% of 310,000 active; AID 2551, 2010; note: nearly all actives have a fitted effect of over 60% in size
Target sequence (P51450 whole entry, looked up, the tested form may be a part): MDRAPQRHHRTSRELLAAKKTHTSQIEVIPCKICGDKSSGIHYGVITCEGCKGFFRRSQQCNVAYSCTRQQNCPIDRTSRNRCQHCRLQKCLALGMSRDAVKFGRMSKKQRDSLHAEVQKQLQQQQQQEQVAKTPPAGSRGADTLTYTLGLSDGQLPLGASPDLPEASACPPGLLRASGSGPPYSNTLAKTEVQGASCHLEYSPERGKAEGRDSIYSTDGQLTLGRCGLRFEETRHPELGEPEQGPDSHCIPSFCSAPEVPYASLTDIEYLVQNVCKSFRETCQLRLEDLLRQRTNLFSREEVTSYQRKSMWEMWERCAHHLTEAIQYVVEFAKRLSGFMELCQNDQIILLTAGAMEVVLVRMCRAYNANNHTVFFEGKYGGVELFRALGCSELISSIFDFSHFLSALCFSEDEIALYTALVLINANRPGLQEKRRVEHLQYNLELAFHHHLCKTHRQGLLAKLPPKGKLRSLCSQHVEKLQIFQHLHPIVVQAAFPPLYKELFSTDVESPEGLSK
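Drosophila Schneider cells stably carrying a metallothionein-driven Gal4 DBD–ROR gamma fusion and a UAS-Photinus luciferase reporter were exposed to compound for 1 hr, then induced with copper sulfate (700 uM final) for 20 hr at ambient temperature before luminescence reading.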
DT40 TDP1 no CPT: qHTS for Inhibitors of human tyrosyl-DNA phosphodiesterase 1 (TDP1): qHTS in cells in absence of CPT. DT40 Tdp1-/- hTDP1 cells, no CPT, ATP luminescence, 48 h. 15% of 420,000 active. Potency, µM (doses to about 46.2 µM), most hits filed as inhibitors. AID 686978, 2013; note: nearly all actives have a fitted effect of over 55% in size
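Growth kinetics read by CellTiter-Glo luminescence after ≥48 hr at 37 °C. Cells: DT40 Tdp1-/- stably carrying human TDP1, 400 per well, compound exposure in the absence of CPT (DMSO vehicle).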
Hits are given with their value; - = inactive; ? = inconclusive; . = no result given. Unless noted, calls come from the whole dose curve; as a rule, active = well fitted curve in the direction sought with a large enough effect; inconclusive = small, poorly fitted or top-dose-only effect, or another doubt; inactive = no such curve, though single readings can be large; an effect the other way counts as inactive or inconclusive.

SMILES	ELG1 DNA repair	TDP1 cell CPT	IL-1B inflam inh	Gal4-VP16 FLuc	RORgamma inh	DT40 TDP1 no CPT
COc1ccc(N2CCN(C(=S)NC(=O)c3cccs3)CC2)c([N+](=O)[O-])c1	?	?	-	1.4µM	0.32µM	?
O=C(NN1CCOCC1)c1cccc(Cl)c1	-	-	-	-	-	-
Cc1ccc(C(=O)N2c3ccccc3CC2C)o1 (stereo not given)	?	?	-	-	-	-
Cn1c(=O)oc2cc(S(=O)(=O)N3CCCC(C(=O)N4CCc5ccccc5C4)C3)ccc21 (stereo not given)	?	16µM	-	-	?	15µM
COc1ccc(NC(=O)CN(C)C(=O)c2cccc(S(=O)(=O)Nc3ccc(F)cc3)c2)cc1	-	-	-	.	.	-
Cc1cc(C(=O)COC(=O)c2ccc(NC(=O)CC#N)cc2)c(C)n1C1CC1	?	21µM	-	.	.	21µM
COc1cccc(C(=O)/C=C/Nc2ccc(S(=O)(=O)Nc3ccc(C(C)=O)cc3)cc2)c1	-	?	-	-	?	16µM
Cc1ccsc1C=Nc1ccc(O)cc1	-	?	-99	?	10µM	?
Cc1ccc(C)n1-c1ccc(C(=O)Nc2ccccc2)cc1	-	?	-65	-	-	26µM
Cc1nn(-c2ccc(C(=O)NCC(c3ccco3)N3CCCC3)cc2)c(C)c1Cl (stereo not given)	-	?	?	.	.	-
CCN(c1ccccc1)S(=O)(=O)c1ccc(C(=O)N(CCCN(C)C)c2nc3cc4c(cc3s2)OCO4)cc1	?	18.4µM	-56.5	?	-	?
COc1ccc(-c2nn(-c3ccccc3)cc2/C=N/NC(=O)c2cccc(S(=O)(=O)Nc3ccccc3OC)c2)cc1	-	-	-	1.26µM	1.26µM	-
CCOc1ccccc1N1C(=O)CC(Sc2n[nH]c(-c3ccccc3)n2)C1=O (stereo not given)	-	0.65µM	-	-	3.5µM	0.65µM
Cc1ccc(NC(=O)c2cc(-c3ccccc3)n[nH]2)cc1	-	-	-75	-	-	-
O=C(c1ccc(S(=O)(=O)N2CCCC2)cc1)N1CCCc2ccccc21	-	?	-	-	-	?
CC(NCc1ccc(S(N)(=O)=O)cc1)C(=O)Nc1ccc([N+](=O)[O-])cc1Cl (stereo not given)	23µM	-	-	-	-	?
CC1CCN(CCCOc2ccc(OCc3ccccc3)cc2)CC1	-	?	-	-	-	?
CC(Sc1nnc2c(n1)[nH]c1ccccc12)C(=O)NC1CCCCC1 (stereo not given)	?	23µM	-	?	-	21µM
CCOc1nc(NC(=O)NS(=O)(=O)Oc2cccc(Cl)c2)nc(-c2ccccc2)n1	?	-	-	-	-	-
CCCc1c(C(=O)NNc2cc(C(F)(F)F)ccc2Cl)cnn1-c1ccccc1	-	-	-	-	-	-
CC(=O)Nc1ccc(S(=O)(=O)Nc2nc3n(n2)C(c2ccccc2)C=C(c2ccc(Cl)cc2)N3)cc1 (stereo not given)	.	-	.	.	.	-
Cc1cc(Cl)ccc1C(=O)C1CCCN(C(=O)c2snnc2C)C1 (stereo not given)	-	?	-	?	-	?
COc1cc2c(cc1NC(=O)COc1ccc(Br)cc1C)oc1ccccc12	.	-	.	.	.	-
COc1ccccc1NC(=O)CSCc1cc(=O)n2c(C)csc2n1	-	-	-	-	-	-
Fc1ccc(NC(=S)N2CCN(c3ncccn3)CC2)cc1	-	-	-	-	?	-
SMILES	ELG1 DNA repair	TDP1 cell CPT	IL-1B inflam inh	Gal4-VP16 FLuc	RORgamma inh	DT40 TDP1 no CPT
COc1ccc(C(=O)NCCn2cc(SCC(=O)NCC3CCCO3)c3ccccc32)cc1OC (stereo not given)	?	?	-	-	-	?
COc1ccc(C(=S)N2CCN(c3ccccc3Cl)CC2)cc1OC	-	?	-	-	-	16.4µM
O=C(NC(CSCc1ccccc1)C(=O)N/N=C/c1ccc(O)cc1O)c1ccc([N+](=O)[O-])cc1 (stereo not given)	?	7.1µM	-	-	?	4.5µM
c1cc(-c2cc3cc4c(cc3cn2)OCO4)cs1	?	15µM	-	.	.	?
COc1ccc(C(=O)Sc2ccc(Cl)cc2)cc1OC	-	8.2µM	-83.6	-	?	11.6µM
O=C(NCCc1nccs1)C1CCC(=O)N(Cc2cccc(C(F)(F)F)c2)C1 (stereo not given)	-	-	-	-	-	-
